The results in this text go back to PubChem BioAssay (Tox21).

Experiment [1] can be described thus: qHTS assay to identify small molecule antagonists of the estrogen related receptor (ERR) signaling pathway from Tox21 library - cell viability counter screen (AID 1224834). Note: nearly all actives have a fitted effect of over 30% in size. An outline of the steps:
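After 17.5 h of compound exposure at 37 C, ERR cells are incubated with CellTiter-Fluor for 30 min and fluorescence intensity serves as the viability measure.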
On the technique in general: qHTS replaces the single test concentration by a dilution series.

Experiment [2] deals with Luciferin 4-monooxygenase (Photinus pyralis) (UniProt P08659). Nature of the experiment: qHTS assay to identify small molecule inhibitors of firefly luciferase (AID 1224835). Note: nearly all actives have a fitted effect of over 25% in size. Note: potency is the fitted concentration of half-maximal effect. An outline of the steps:
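Biochemical qHTS: compounds run as interplate titrations against purified firefly enzyme, with D-luciferin and ATP each at its KM concentration. Light output recorded by CCD imaging.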

A short description of experiment [3]: qHTS assay to identify small molecule agonists of the constitutive androstane receptor (CAR) signaling pathway - cell viability counter screen (AID 1224836). Note: series mostly up to about 92 µM; nearly all actives have a fitted effect of over 45% in size. A digest of the protocol:
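HepG2 cells stably carrying hCAR and a CYP2B6-2.2kb reporter were plated 4 h, then given compounds at 15 concentrations plus PK11195 (final 0.75 uM). After 23 h at 37 C, viability was read by CellTiter-Fluor fluorescence.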

Experiment [4] in a line: qHTS assay to identify small molecule antagonists of the constitutive androstane receptor (CAR) signaling pathway - cell viability counter screen (AID 1224837). Note: series mostly up to about 92 µM; nearly all actives have a fitted effect of over 45% in size. A digest of the protocol: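 Counter screen run in HepG2-CYP2B6-hCAR cells: 4 hr settle, compound titration (15 concentrations) with 50 nM CITCO, 23 hr at 37 C/5% CO2, CellTiter-Fluor fluorescence.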
The target in experiment [5] is Nuclear receptor subfamily 1 group I member 3 (Homo sapiens) (UniProt Q14994). Nature of the experiment: qHTS assay to identify small molecule antagonists of the constitutive androstane receptor (CAR) signaling pathway (AID 1224838). Note: nearly all actives have a fitted effect of over 40% in size. An outline of the steps: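 Cell line: HepG2 double-stable for hCAR and CYP2B6-2.2kb reporter. Agonist: CITCO, 50 nM final. Compounds: 15 concentrations, 24 h, 37 C. Detection: ONE-Glo luminescence.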

For experiment [6] the target is unchanged. Nature of the experiment: qHTS assay to identify small molecule agonists of the constitutive androstane receptor (CAR) signaling pathway (AID 1224839).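 For activation: HepG2 cells stably carrying human CAR and a CYP2B6 luciferase reporter; series mostly up to about 92 µM.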 Note: nearly all actives have a fitted effect of over 15% in size. Note: potency is the fitted concentration of half-maximal effect. A digest of the protocol:
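HepG2 cells stably expressing hCAR and a CYP2B6-2.2kb luciferase reporter were treated with compounds at 15 concentrations plus 0.75 uM PK11195 (final) for 24 h at 37 C; luminescence was read after ONE-Glo addition.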

Experiment [7] is described as follows: qHTS assay to identify small molecule antagonists of the estrogen related receptor signaling pathway with the pleiotropic PPARgamma coactivator (PGC) from Tox21 10K library - cell viability counter screen (AID 1224840; active = well fitted cell-killing curve with a large enough effect in the repeat runs, not every such curve was filed as active; note: nearly all actives have a fitted effect of over 40% in size). A digest of the protocol:
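Following seeding of 2,000 PGC/ERR cells/well and 6 hours' incubation, test compounds were delivered in DMSO. The plates then sat 17.5 hours at 37 C before a fluorogenic live-cell protease reagent (CellTiter-Fluor) was read after 30 min.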

A short description of experiment [8]: qHTS assay to identify small molecule antagonists of the estrogen related receptor signaling pathway with the pleiotropic PPARgamma coactivator (PGC) from Tox21 10K library (AID 1224841; call rule not given here; note: series mostly up to about 92 µM; actives are mostly falling curves and most rising ones were filed inactive; nearly all actives have a fitted effect of over 50% in size). An outline of the steps:
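qHTS antagonist format: PGC/ERR cells, 2k/well, compound in DMSO by pin transfer after 6 h attachment, 18 h treatment at 37 C, One-Glo luminescence read at 30 min.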

A short description of experiment [9]: qHTS assay to identify small molecule agonists of the estrogen related receptor signaling pathway with the pleiotropic PPARgamma coactivator (PGC) from Tox21 10K library (AID 1224842). Note: nearly all actives have a fitted effect of over 15% in size. An outline of the steps:
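PGC/ERR reporter cell line, 2,000 cells per well, incubated 6 h at 37 C before 23 nL compound in DMSO was added. After 18 h at 37 C, One-Glo luminescence read following 30 min at room temperature.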

Experiment [10] in a line: qHTS assay to identify small molecule agonists of the hypoxia (HIF-1) signaling pathway - cell viability counter screen (AID 1224844; calls by dose curve; note: nearly all actives have a fitted effect of over 50% in size). A digest of the protocol:
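Cells (HRE-bla ME-180, 2,000 per well) sat 5 hrs at 37C, got compound for 17 hrs, were read for CCF4-AM FRET, and were finally lysed with CellTiter-Glo for a 30 min room-temperature luminescence read.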

The nature of experiment [11]: qHTS assay to identify small molecule agonists of H2AX (AID 1224845; active = well fitted activation curve with a large enough effect in the signal ratio in the repeat runs, not every such curve was filed as active; the % refers to the signal ratio). An outline of the steps:
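Wild-type CHO-K1 cells, plated overnight, exposed 3hr at 37C to 15 concentrations (0.76% DMSO final). Lysed, then HTRF anti-pH2AX (S139) cryptate and anti-H2AX-d2 antibodies, 24 hr room temperature; 665/620 nm emission read.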

Experiment [12] can be described thus: qHTS assay to identify small molecule agonists of H2AX - cell viability counter screen (AID 1224847; calls by dose curve; note: top concentration of the series differs between compounds; nearly all actives have a fitted effect of over 30% in size). A digest of the protocol:
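Wild-type CHO-K1 cells (10% FBS medium) were plated overnight at 37C, exposed to compounds at 15 concentrations for 3 hr at 37C (0.76% DMSO final), and viability was read as CellTiter-Glo luminescence after 30 min at room temperature.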

Experiment [13] is described as follows: qHTS assay to identify small molecule antagonists of the estrogen related receptor (ERR) signaling pathway from Tox21 library (AID 1224848). Note: nearly all actives have a fitted effect of over 50% in size. A digest of the protocol:
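ERR reporter cell line (from NTP) seeded 2,000 cells/well, rested 6 h at 37 C/5% CO2, then pin-dosed with compounds in DMSO. After 18 h at 37 C, ONE-Glo added; luminescence read after 30 min at room temperature.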

A short description of experiment [14]: qHTS RealTime-Glo MT Cell Viability Assay in HepG2 cells - 24 hour (AID 1224867). Note: nearly all actives have a fitted effect of over 50% in size. An outline of the steps:
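Luminescence read-out: viable HepG2 cells reduce a prosubstrate to a NanoLuc substrate, giving a signal proportional to live cell number. Reads taken at 0, 8, 16, 24, 32 and 40 h of compound exposure at 37 C.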

Experiment [15] in a line: qHTS RealTime-Glo MT Cell Viability Assay in HEK293 cells - 32 hour (AID 1224868). A digest of the protocol:
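Nonlytic real-time viability readout: viable cells convert prosubstrate to NanoLuc substrate, giving luminescence proportional to live cell number. HEK293, 600 cells/well, compound added after 5 h, continuous culture at 37 C.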

The nature of experiment [16]: A CellTox Green Cytotoxicity Assay to monitor cytotoxicity in HEK293 cells - 0 hour (AID 1224869). Note: nearly all actives have a fitted effect of over 50% in size. An outline of the steps:
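Fluorescence intensity, read at 0, 8, 16, 24, 32 and 40 h of compound treatment, reflected dye binding to DNA of dead HEK293 cells; compounds (23 nL, DMSO) were added 5 h after plating cells with reagent.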

The target in experiment [17] is Thyrotropin receptor (Homo sapiens) (UniProt P16473). As to the kind of experiment: qHTS assay to identify small molecule agonists of the thyroid stimulating hormone receptor (TSHR) signaling pathway (AID 1224843; calls by dose curve; note: nearly all actives have a fitted effect of over 45% in size). A digest of the protocol:
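TSHR-HEK293 cells in agonist mode, 30 min room-temperature step, then cAMP measured by competitive HTRF (cAMP-d2 with anti-cAMP cryptate) after 1 h at room temperature. Tested at 15 concentrations in triplicate.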

A short description of experiment [18]: qHTS assay to identify small molecule agonists of the hypoxia (HIF-1) signaling pathway (AID 1224846; active = well fitted activation curve with a large enough effect in the signal ratio in the repeat runs, not every such curve was filed as active; the % refers to the signal ratio). An outline of the steps: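 A low-serum medium (0.5% dialyzed FBS) holding 2,000 HRE-bla ME-180 cells per well is preincubated for 5 hrs, dosed with compounds by pintool, and kept a further 17 hrs at 37C, 5% CO2 before CCF4-AM FRET detection of beta-lactamase.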

Molecules are shown by their SMILES. Inconclusive results are not listed. Some compounds were tested as several samples or in several runs, with calls that do not always agree. Calls of active or inactive are those of the source. Unless noted, calls come from the whole dose curve; as a rule, active = well fitted curve in the direction sought with a large enough effect in the repeat runs; inconclusive = weak or mixed curves; inactive = no such curve, though single readings can be large; an effect the other way counts as inactive or inconclusive.

Sequence of Thyrotropin receptor (Homo sapiens) (P16473 whole entry, looked up): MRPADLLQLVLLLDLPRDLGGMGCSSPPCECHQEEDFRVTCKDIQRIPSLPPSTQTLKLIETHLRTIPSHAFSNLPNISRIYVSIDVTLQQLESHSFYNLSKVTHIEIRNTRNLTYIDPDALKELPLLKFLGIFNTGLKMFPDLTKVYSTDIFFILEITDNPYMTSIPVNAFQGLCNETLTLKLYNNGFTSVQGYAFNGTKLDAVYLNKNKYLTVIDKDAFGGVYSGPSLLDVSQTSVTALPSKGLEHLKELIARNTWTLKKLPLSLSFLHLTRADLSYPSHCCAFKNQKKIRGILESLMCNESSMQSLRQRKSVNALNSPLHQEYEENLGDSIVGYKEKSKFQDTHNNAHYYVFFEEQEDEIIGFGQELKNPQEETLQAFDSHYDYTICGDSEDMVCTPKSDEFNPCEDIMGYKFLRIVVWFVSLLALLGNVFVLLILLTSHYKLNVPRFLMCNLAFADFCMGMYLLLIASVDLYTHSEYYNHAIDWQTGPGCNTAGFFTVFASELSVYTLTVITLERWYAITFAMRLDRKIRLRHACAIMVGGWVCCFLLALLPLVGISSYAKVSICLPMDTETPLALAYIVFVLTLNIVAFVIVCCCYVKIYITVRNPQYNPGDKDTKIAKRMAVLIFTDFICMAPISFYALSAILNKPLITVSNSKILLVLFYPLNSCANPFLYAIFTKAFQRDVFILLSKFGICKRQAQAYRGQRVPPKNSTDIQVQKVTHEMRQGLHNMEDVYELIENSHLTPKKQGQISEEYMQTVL
Sequence of Nuclear receptor subfamily 1 group I member 3 (Homo sapiens) (Q14994 whole entry, looked up): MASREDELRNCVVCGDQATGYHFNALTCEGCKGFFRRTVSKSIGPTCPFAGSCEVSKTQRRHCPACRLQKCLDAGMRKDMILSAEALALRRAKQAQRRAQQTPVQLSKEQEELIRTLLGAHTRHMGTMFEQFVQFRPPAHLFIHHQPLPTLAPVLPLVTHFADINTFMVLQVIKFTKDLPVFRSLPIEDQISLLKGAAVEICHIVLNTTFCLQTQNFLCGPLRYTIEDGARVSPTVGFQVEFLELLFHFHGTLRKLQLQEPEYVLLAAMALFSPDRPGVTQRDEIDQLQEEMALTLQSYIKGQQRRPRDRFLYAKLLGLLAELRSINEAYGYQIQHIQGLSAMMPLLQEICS
Sequence of Luciferin 4-monooxygenase (Photinus pyralis) (P08659 whole entry, looked up): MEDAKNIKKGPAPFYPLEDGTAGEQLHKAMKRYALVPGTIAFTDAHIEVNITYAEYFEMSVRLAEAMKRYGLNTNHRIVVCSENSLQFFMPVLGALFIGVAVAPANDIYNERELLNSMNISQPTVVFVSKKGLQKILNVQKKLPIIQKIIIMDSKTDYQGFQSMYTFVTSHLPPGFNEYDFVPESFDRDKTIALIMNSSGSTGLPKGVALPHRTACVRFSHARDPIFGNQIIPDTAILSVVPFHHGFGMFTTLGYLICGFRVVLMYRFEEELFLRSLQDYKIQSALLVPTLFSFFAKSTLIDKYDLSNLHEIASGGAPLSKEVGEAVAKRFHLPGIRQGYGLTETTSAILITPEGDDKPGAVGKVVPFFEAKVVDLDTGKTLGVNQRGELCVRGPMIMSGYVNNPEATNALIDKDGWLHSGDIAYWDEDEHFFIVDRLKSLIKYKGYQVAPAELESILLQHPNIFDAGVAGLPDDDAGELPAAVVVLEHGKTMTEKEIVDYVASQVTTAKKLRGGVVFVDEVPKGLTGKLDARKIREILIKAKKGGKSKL

In the case of `Cn1c([N+](=O)[O-])cnc1COC(N)=O`, the Potency result in [1], in [2], in experiment [3], in experiment [4], in experiment [5] and in experiment [6] was “inactive” each time. Besides, the Potency entry in experiment [7], in experiment [8], in experiment [9], in experiment [10], in [11] and in experiment [12] was “inactive” each time. Also, the Potency entry in experiment [13], in experiment [14], in experiment [15] and in [16] was “inactive” in each case.

As for `C=C(C)C(=O)OCCCCCCCCCCCC`, the Potency entry in [1], in experiment [2], in [3], in experiment [4], in experiment [5] and in [6] was “inactive” throughout. Further, the Potency result in experiment [7], in [8], in [9], in [17], in experiment [10] and in experiment [11] was “inactive” each time. The Potency entry in experiment [12], in experiment [13], in [14] and in experiment [15] was “inactive” throughout. Moreover, the molecule was classed as inactive in experiment [18].

On to `O=C1O[C@H](CO)[C@@H](O)[C@H](O)[C@H]1O`, for which the Potency entry in experiment [1], in experiment [2], in experiment [3], in experiment [4], in experiment [5] and in [6] was “inactive” each time. Besides, the Potency entry in experiment [7], in experiment [8], in [9], in experiment [17], in experiment [10] and in experiment [11] was “inactive” throughout. Besides, the Potency result in experiment [12], in experiment [13], in experiment [14], in [15] and in experiment [16] was “inactive” in each case. Besides, the molecule was classed as inactive in experiment [18].

With `Cc1cc(=O)[nH]c(C(C)C)n1`, the Potency result in [1], in experiment [2], in experiment [3], in experiment [4], in experiment [5] and in [6] was “inactive” in each case. The Potency result in experiment [7], in experiment [8], in [9], in experiment [17], in experiment [10] and in experiment [11] was “inactive” throughout. Further, the Potency result in experiment [12], in [13], in experiment [14], in experiment [15] and in [16] was “inactive” in each case. Further, in [18], the result was inactive.

In the case of `CCOC(=O)/C=C\C(=O)OCC`, the Potency entry in experiment [1], in experiment [2], in experiment [3], in [4], in [7] and in experiment [8] was “inactive” in each case. The Potency entry in experiment [9], in experiment [17], in experiment [10], in [11], in experiment [12] and in [13] was “inactive” throughout. For the same molecule, the Potency result in experiment [14], in [15] and in [16] was “inactive” each time. In experiment [18], the molecule was called inactive.

Turning to `CC1=C(CC(=O)O)c2cc(F)ccc2/C1=C\c1ccc(S(C)=O)cc1` (centres undefined), the Potency entry in experiment [1], in [2], in experiment [3], in experiment [4], in experiment [5] and in [7] was “inactive” each time. Moreover, the Potency result in experiment [17], in [10], in experiment [11], in [12], in experiment [14] and in experiment [15] was “inactive” each time. Also, the Potency entry in experiment [16] was “inactive”. For the same molecule, the Potency in experiment [6] is 61.1 µM (active) and inactive.

For the molecule `CN(C)c1cccc(O)c1`, the Potency entry in experiment [1], in experiment [3], in experiment [4], in experiment [5], in experiment [7] and in experiment [17] was “inactive” throughout. Moreover, the Potency entry in [10], in [11], in [12], in experiment [14], in experiment [15] and in experiment [16] was “inactive” in each case. The Potency in experiment [2] was 31.7 µM (active); in experiment [6] it was 62.1 µM (active). For the same molecule, the molecule was called inactive in [18].
